Among the data in PubChem BioAssay AID2566 (National Center for Advancing Translational Sciences (NCATS), 2010) are Potency values, retold here.

Results filed as inconclusive are left out. Calls of active or inactive are those of the source.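 The calls were made as follows: active = compound that pushes labeled neuropeptide S off its receptor in a binding test; inconclusive = all other tested compounds; inactive = none, nothing was called inactive.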

The target in this experiment is Neuropeptide S receptor (Homo sapiens) (UniProt Q6W5P4). Nature of the experiment: Confirmation Concentration-Response Assay for Antagonists of the Neuropeptide S Receptor: Radioligand Displacement, SAR for Probe. The conditions noted are these: CHO-hNPSR, [125I]Y10-NPS displacement, 1.5 h. From the text:
NIH Chemical Genomics Center [NCGC] NIH Molecular Libraries Probe Production centers Network [MLPCN] MLPCN Grant: X01-DA026210-01 Assay Submitter (PI): Heilig, Markus Alexander NCGC Assay Overview: Neuropeptide S receptor (NPSR), previously known as GPR154, is a recently de-orphanized G protein coupled receptor. Its endogenous ligand is the 20 amino acids peptide Neuropeptide S (NPS). […] NPS and its receptor are found in various tissues. Specifically they are highly expressed in brain areas that have been implicated in modulation of arousal, stress and anxiety. Central administration of NPS in mice produces an unusual profile of activity by inducing wakefulness and arousal, while at the same time suppressing anxiety. Therefore, NPSR may represent a novel drug target for the treatment of sleep and anxiety disorders. As one method of confirming the specific activity of compounds active in the primary screen (AID 1461), we developed an assay to measure the displacement of radio-labeled native ligand, NPS, from its receptor in vitro.
The assay was carried out as described (Xu et al. (2004) Neuron, 43: 487-497) with minor modification. Y10-NPS labeled with 125I was bought from NEN Perkin Elmer (Boston, MA). […] Nonspecific binding was determined in the presence of 1 uM unlabeled human NPS. […] Bound radioactivity was counted in a liquid scintillation counter.
Background: Loss of bound radioactivity is the signal in a displacement assay; it reports binding, not function.

Neuropeptide S receptor (Homo sapiens), sequence (Q6W5P4 whole entry, looked up): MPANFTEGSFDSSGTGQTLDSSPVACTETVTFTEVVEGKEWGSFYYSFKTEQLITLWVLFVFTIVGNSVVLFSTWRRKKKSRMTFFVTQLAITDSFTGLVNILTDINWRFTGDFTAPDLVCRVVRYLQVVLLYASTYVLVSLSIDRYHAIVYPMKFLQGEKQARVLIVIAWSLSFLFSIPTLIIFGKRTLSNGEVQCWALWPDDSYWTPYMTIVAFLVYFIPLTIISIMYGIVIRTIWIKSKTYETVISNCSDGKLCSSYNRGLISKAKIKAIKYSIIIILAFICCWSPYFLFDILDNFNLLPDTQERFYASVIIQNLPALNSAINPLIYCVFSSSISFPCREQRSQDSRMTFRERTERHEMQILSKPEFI

Take `Cc1c(P(=S)(c2ccccc2)c2ccccc2)[n+]2ccccc2n1C`: the Potency was 84.3 nM (active).

For `Cc1c(P(=S)(c2ccccc2)c2ccccc2)[n+]2ccccc2n1C/C=C/c1ccccc1`, the Potency is 1 nM (active).
